Results published in PubChem BioAssay (NCI).
Compounds without any hit were thinned out: in the full panel of roughly 83,000, 20% have a hit.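 Single-dose data. Exposure time 48 hours. Values below 10 considered active.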 Values without a mark were called inactive. The source made the active and inactive calls.

Columns and labels:
Assay in all cases: NCI-60 one-dose screen, 48 h (100 = growth as untreated, 0 = no growth, -100 = all killed)
Conditions in all cases: 10 µM unless noted
HCT-15 colon = system: HCT-15 colon
HT29 colon = system: HT29 colon
SNB-75 CNS = system: SNB-75 CNS
SNB-19 CNS = system: SNB-19 CNS
U251 CNS = system: U251 CNS
PC-3 prostate = system: PC-3 prostate
SK-MEL-5 melanoma = system: SK-MEL-5 melanoma
UACC-62 melanoma = system: UACC-62 melanoma
LOX IMVI melanoma = system: LOX IMVI melanoma
SK-MEL-28 melanoma = system: SK-MEL-28 melanoma
SK-MEL-2 melanoma = system: SK-MEL-2 melanoma
EKVX NSCLC = system: EKVX NSCLC
SN12C renal = system: SN12C renal
UO-31 renal = system: UO-31 renal
TK-10 renal = system: TK-10 renal
CAKI-1 renal = system: CAKI-1 renal
CCRF-CEM leukemia = system: CCRF-CEM leukemia
MOLT-4 leukemia = system: MOLT-4 leukemia
A498 renal = system: A498 renal
ACHN renal = system: ACHN renal

SMILES	growth (HCT-15 colon)	growth (HT29 colon)	growth (SNB-75 CNS)	growth (SNB-19 CNS)	growth (U251 CNS)	growth (PC-3 prostate)	growth (SK-MEL-5 melanoma)	growth (UACC-62 melanoma)	growth (LOX IMVI melanoma)	growth (SK-MEL-28 melanoma)	growth (SK-MEL-2 melanoma)	growth (EKVX NSCLC)	growth (SN12C renal)	growth (UO-31 renal)	growth (TK-10 renal)	growth (CAKI-1 renal)	growth (CCRF-CEM leukemia)	growth (MOLT-4 leukemia)	growth (A498 renal)	growth (ACHN renal)
COc1ccc(N=Nc2c(N)nn3c(N)c(C#N)c(-c4ccccc4)nc23)cc1	70.8%	60.9%	-15.8% (active)	27.1%	21%	28.2%	34.2%	36.3%	54.9%	66.6%	97.6%	38.9%	40.8%	28.4%	57.4%	15.9%	72.7%	72.8%		
Cc1ccc2c(c1)nc(-c1ccccc1)n2CC(=O)N=Nc1c(O)[nH]c2ccc(Cl)cc12	-45.7% (active)	-62.7% (active)	-83% (active)	-62.3% (active)	-77.7% (active)	-51.2% (active)	-62.6% (active)	-63.5% (active)	-70.1% (active)	-71.7% (active)	-75.4% (active)	-31.9% (active)	-77.9% (active)	-89.6% (active)	-15.1% (active)	-42.6% (active)	4.22% (active)	-20.3% (active)	-71.1% (active)	
COc1ccc(NC(=O)CSc2nnc(-c3ccc(-c4nc5ccc(Cl)cc5[nH]4)cc3)o2)cc1	41.9%	47.8%	5.21% (active)	-29.2% (active)	-58% (active)	-20.7% (active)	7% (active)	-32.6% (active)	-33.3% (active)	-76% (active)	39.4%	23.3%	6.13% (active)	71.4%	112%	8.1% (active)	54.2%	37.5%	60.2%	
N#Cc1cc(-c2ccc3ncnc(N4CCc5cc(F)c(Cl)cc54)c3c2)cnc1N	23.3%	34.2%	24.9%	57.9%	57%	33.8%	55.9%	56.7%	28.4%	61.2%	52%	24.6%	26.8%	19.4%	29.9%	19.8%	45.1%	7.69% (active)		26.6%
O=C(CSc1nnc(-c2ccc(-c3nc4ccccc4[nH]3)cc2)o1)Nc1ccc(Br)cc1	17.5%	22.6%	63.3%	-46.2% (active)	-81.6% (active)	12.4%	21.6%	30.5%	-85.5% (active)	-63.6% (active)	41.4%	27.1%	21.9%	63.2%	56.7%	25.2%	23%	4.27% (active)	109%	
Cc1ccc(-c2cc(-c3ccccc3)[nH]c(=O)c2C#N)cc1	71%	114%	99.4%	84.3%	90.8%	83.7%	90%	84.6%	83%	109%	95.5%	82.8%	86.5%	73.2%	95.1%	81.9%	76.7%	91.3%	84.8%	
Cn1cc(Nc2ncnc(-c3ccc(N4CCCC4)c(C#N)c3)n2)cn1	40.8%	74.6%	30.8%	92.4%	94.3%	78.8%	49%	59.4%	48.9%	88.3%	88.4%	95.3%	70.7%	41.9%	66.2%	22.4%	72.2%	65.5%		52.3%
O=C(NNC(=O)c1ccc(OCc2nc3ccc(Cl)cc3[nH]2)cc1)Nc1ccc(Cl)c(Cl)c1	98.9%	67.2%	111%	20.2%	-1.4% (active)	63.3%	56.5%	62.7%	40%	8.8% (active)	72.7%	91.9%	76.7%	84.7%	110%	91.8%	88.5%	94%		106%
O=C(N/N=C/c1c[nH]c2ccccc12)Nc1ccc(F)c(Cl)c1	20.2%	33.5%	48%	73.4%	42.2%	43.3%	34%	48.6%	4.2% (active)	58.8%	-9.22% (active)	40.9%	42.1%	37.1%	80.6%	32.1%	12.9%	10.4%	66.6%	
CS(=O)(=O)Nc1cc(-c2ccc3ncnc(Nc4ccc(OCc5cccnc5)c(Cl)c4)c3c2)cnc1Cl	13.1%	5.66% (active)	10.7%	-0.382% (active)	-34.2% (active)	3.42% (active)	-94.5% (active)	-64.3% (active)	-64.2% (active)	-6.84% (active)	-76.7% (active)	-24.4% (active)	8.19% (active)	23.2%	-27% (active)	1.71% (active)	11%	-50.6% (active)	-25.6% (active)	
COc1cccc(-c2ccc(/C=N/NC(=O)c3[nH]c4ccc(Br)cc4c3-c3ccccc3)s2)c1	3.37% (active)	-32.2% (active)	36.8%	11.7%	-23% (active)	23.7%	-60.9% (active)	-17.1% (active)	4.04% (active)	8.82% (active)	-3.93% (active)	17.9%	0.265% (active)	19.9%	8.47% (active)	9.77% (active)	16%	6.82% (active)	63.2%	
O=Cc1cncc(-c2ccc3ncnc(N4CCc5cc(F)c(Cl)cc54)c3c2)c1	18.7%	56.6%	-12.6% (active)	49.5%	48.5%	23.6%	19.5%	13.4%	20.8%	44.2%	24.5%	0.858% (active)	23.2%	10.7%	4.74% (active)	12.5%	16.6%	-30.6% (active)	-30.4% (active)	
O=C1CCC(N2C(=O)c3cccc(NCCCCCC(=O)N4CCN(c5ccc6nc7c(nc6c5C(F)(F)F)C(=O)c5ncccc5C7=O)CC4)c3C2=O)C(=O)N1 (centres undefined)	-69.5% (active)	-18.7% (active)	-75.8% (active)	-72.3% (active)	-90.4% (active)	-19.8% (active)	-95.3% (active)	-72.7% (active)	-85.1% (active)	-84.8% (active)	-74.6% (active)	-59.6% (active)	-79.6% (active)	-94.5% (active)	-9.44% (active)	-78.8% (active)	-23.1% (active)	-25.6% (active)		-70.8% (active)
Cc1ccc(-c2cc(C(=O)N=Nc3c(O)[nH]c4ccc(F)cc34)c3ccccc3n2)cc1	7.85% (active)	36.3%	56.7%	41.9%	-30.9% (active)	77.6%	59.2%	59.9%	1.93% (active)	14.5%	107%	29.8%	18.1%	77.5%	106%	62.9%	92.4%	65.3%	187%	
Cc1ccc(C(=O)Nc2cc(-n3cnc(F)c3)cc(C(F)(F)F)c2)cc1C#Cc1cnc2cccnn12	36.2%	35.4%	132%	106%	83.7%	89.8%	38.3%	26%	22%	29.3%	40.7%	74.2%	45.6%	39.9%	83.2%	63.1%	29%	44.7%		59.4%
